# Source: PubChem BioAssay AID652154 (Broad Institute, 2013)
# Hit rate of the full screen: of about 360,000 compounds, about 4,200 (1.2%) were called active.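 The calls were made as follows: active = mean replicate inhibition at least 60% with every replicate also reaching 60%; inconclusive = only one of the two criteria is met; inactive = mean below 60% and not all replicates reaching 60%.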 Many of the other results were omitted from the sample, so actives are more common in it than they were.
# Experiment: inhibitors of PAX8-driven TPO luciferase reporter, primary screen, RMG-I cells, single concentration (AID 652154);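 also: luciferase light reporting Pax8 driven TPO promoter activity; plate controls were median of neutral control wells for no effect and mitoxantrone controls for full effect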
# Conditions: SteadyGlo, 24 h, at 12.6 µM, stronger effect = higher value
row,SMILES,inhibition
1,CS(=O)(=O)N(Cc1ccc(Cl)cc1)c1ccc(C(=O)NCCSCc2ccco2)cc1,61.6% (active)
2,CO[C@H]1O[C@H](CO)[C@@H](OC(=O)Nc2ccc(C(F)(F)F)cc2)[C@H](OC(=O)Nc2ccc3c(c2)OCO3)[C@H]1OC(=O)Nc1ccc2c(c1)OCO2,72.5% (active)
3,CNC(=O)C[C@H]1CC[C@H]2[C@H](COc3ccc(NC(=O)c4cc(C)on4)cc3C(=O)N2C)O1,57.2% (inactive)
4,COCC#Cc1ccc([C@@H]2[C@@H](CO)N3C(=O)CN(C(=O)C4CCOCC4)C[C@@H]23)cc1,-23.4% (inactive)
5,COc1ccc(NC(=O)Nc2ccc3c(c2)C(=O)N([C@H](C)CO)C[C@H](C)[C@H](CN(C)S(=O)(=O)c2ccc(Cl)cc2)OCCCC[C@H](C)O3)cc1,26.6% (inactive)
6,O=C(CN1CCOCC1)N1CCCCN2[C@@H](CO)[C@H](c3ccc(/C=C/c4ccccc4)cc3)[C@@H]2C1,-11.5% (inactive)
7,C[C@H]1CCCCO[C@@H](CN(C)Cc2ccc3c(c2)OCO3)[C@@H](C)CN([C@@H](C)CO)C(=O)c2cc(NC(=O)Nc3ccc(F)cc3)ccc2O1,87.4% (active)
8,C/C=C/c1ccccc1[C@@H]1[C@@H](CO)N(S(=O)(=O)c2cccc(F)c2)[C@H]1C#N,-12.9% (inactive)
9,COc1ccc(-c2cc(C(=O)N(C)Cc3ccc(OC)c(OC)c3OC)c3ccccc3n2)cc1OC,27.1% (inactive)
10,C[C@H](CO)N1C[C@H](C)[C@H](CN(C)C(=O)Nc2ccc(F)cc2)Oc2ncc(-c3cc4ccccc4o3)cc2C1=O,23.1% (inactive)
11,O=C(Nc1ccccc1F)N1[C@H](CO)[C@H]2c3ccccc3NC[C@H]21,-4.34% (inactive)
12,COc1cccc(-c2ccc([C@@H]3[C@@H](C#N)N(C(=O)c4ccccn4)[C@H]3CO)cc2)c1,-20.8% (inactive)
13,O=C(CCc1c[nH]c2ccccc12)NCCOc1ccccc1,-5.95% (inactive)
14,C/C=C/c1ccc([C@@H]2[C@H](CO)N(CC3CCCC3)C23CN(C(=O)CC)C3)cc1,18.8% (inactive)
15,C[C@@H]1CCCCO[C@@H](CN(C)Cc2ccc(C(=O)O)cc2)[C@H](C)CN([C@H](C)CO)C(=O)c2cc(NS(=O)(=O)c3cccs3)ccc2O1,0.438% (inactive)
16,C[C@H]1CCCCO[C@H](CN(C)C)[C@@H](C)CN([C@@H](C)CO)C(=O)c2cc(NC(=O)CCCN(C)C)ccc2O1,-13.7% (inactive)
17,COCC(=O)Nc1ccc2c(c1)OC[C@@H](C)N(C(=O)CC1CC1)C[C@@H](C)[C@@H](OC)CN(C)C2=O,-0.715% (inactive)
18,CN(O)C(=S)c1ccccc1,82% (active)
19,CC[C@]1(O)C[C@@H]2CN(CCc3c([nH]c4ccccc34)[C@@](C(=O)OC)(c3cc4c(cc3OC)N(C)[C@H]3[C@@](O)(C(=O)OC)[C@H](OC(C)=O)[C@]5(CC)C=CCN6CC[C@]43[C@@H]65)C2)C1,94.6% (active)
20,CC(C)NC(=O)Nc1ccc2c(c1)C(=O)N([C@@H](C)CO)C[C@@H](C)[C@H](CN(C)C(=O)Cc1ccccc1)OCCCC[C@H](C)O2,4.73% (inactive)
21,COc1ccc(CNC(=O)CN2C(=O)c3ccccc3S2(=O)=O)cc1,75.6% (active)
22,C[C@@H]1CN([C@H](C)CO)C(=O)c2cc(NC(=O)Nc3ccc(F)cc3)ccc2O[C@@H](C)CCCCO[C@@H]1CN(C)CC1CCCCC1,17% (inactive)
23,CS(=O)(=O)N1CC(=O)N2[C@@H](CO)[C@@H](c3ccc(C#CCC4CCCC4)cc3)[C@@H]2C1,0.153% (inactive)
24,CS(=O)(=O)N1[C@H](CO)[C@H](c2ccccc2)C12CN(C(=O)C1CC1)C2,-2.16% (inactive)

row,SMILES,inhibition
1,O=C(c1cccc(F)c1)N1CCCCN2[C@@H](CO)[C@H](c3ccc(-c4cncnc4)cc3)[C@@H]2C1,2.95% (inactive)
2,Cc1ccc(S(=O)(=O)N(C)C[C@@H]2OCCCC[C@@H](C)Oc3ccc(NS(=O)(=O)c4ccccc4)cc3C(=O)N([C@H](C)CO)C[C@@H]2C)cc1,-6.72% (inactive)
3,CC[C@H](C)[C@H]1CNC(=O)C(=O)N1CC1CCN(CCc2ccc(OC)c(OC)c2)CC1,5.58% (inactive)
4,CN1CCN(C(=O)C[C@H]2C[C@@H]3c4cc(NS(=O)(=O)c5ccc(F)cc5)ccc4O[C@@H]3[C@@H](CO)O2)CC1,-4.63% (inactive)
5,O=C(NCc1nnnn1-c1ccc(Cl)cc1)c1ccc([N+](=O)[O-])o1,77.5% (active)
6,C[C@@H]1CN([C@H](C)CO)S(=O)(=O)c2ccc(C#CC3CCCC3)cc2O[C@@H]1CN(C)Cc1cccnc1,31.1% (inactive)
7,Cc1cc2occ(CC(=O)NNC(=O)c3ccccc3F)c2cc1C,-1.24% (inactive)
8,CO[C@H]1CN(C)C(=O)c2ccc(NC(=O)CC(F)(F)F)cc2OC[C@@H](C)N(C(=O)c2ccccc2F)C[C@@H]1C,-20.3% (inactive)
9,COc1ccccc1NC(=O)N[C@H]1C=C[C@@H](CC(=O)N[C@@H](C)c2ccccc2)O[C@@H]1CO,4.41% (inactive)
10,Cc1ccc(C)c(N2CCN(C(=O)CCCn3c(=O)c4cccn4c4cccnc43)CC2)c1,13.6% (inactive)
11,O=C(OCC(=O)N1CCN(C(=O)c2ccco2)CC1)c1ccc(Cl)c(Cl)c1,6.78% (inactive)
12,C=CC[C@H](CC(=O)NCCO)C(=O)N[C@@H](COC(=O)[C@@H](CC=C)Cc1ccc(F)cc1)Cc1c[nH]c2ccccc12,8.97% (inactive)
13,CC(C)c1cc(C(=O)N/N=C/C(Br)=C/c2ccccc2)n[nH]1,74.5% (active)
14,O=C(C[C@@H]1C[C@@H]2c3cc(NS(=O)(=O)c4ccccc4)ccc3O[C@@H]2[C@@H](CO)O1)NC1CCCCC1,15.4% (inactive)
15,Cn1c(=O)n(C)c2cc(C(=O)Nc3ccc(Br)cc3)ccc21,-6.12% (inactive)
16,CC(C)Cc1nnc(NC(=O)CCNC(=O)c2ccccc2Cl)s1,-15.6% (inactive)
17,COc1ccc(NC(=O)N[C@H]2CC[C@H](CCn3cc(-c4ccccc4F)nn3)O[C@H]2CO)cc1,-4.51% (inactive)
18,C[C@@H]1CCCCO[C@@H](CN(C)C(=O)Nc2cccc3ccccc23)[C@H](C)CN([C@H](C)CO)C(=O)c2cc(NC(=O)NC3CCCCC3)ccc2O1,34.7% (inactive)
19,Cc1ccc(NC(=O)O/N=C/c2cccc([N+](=O)[O-])c2)cc1,-64.7% (inactive)
20,C=CCn1c(C)cc(C2=NNC(=NCC)SC2)c1C,107% (active)
21,C[C@@H]1CCCCO[C@@H](CN(C)Cc2ccccc2)[C@H](C)CN([C@H](C)CO)C(=O)c2cc(NC(=O)Nc3cccc4ccccc34)ccc2O1,73.4% (active)
22,CCCCCc1c(-c2cccc(Br)c2)ncn1CCc1ccccc1OC,9.05% (inactive)
23,COc1ccc(S(=O)(=O)Nc2ccc3c(c2)C(=O)N([C@H](C)CO)C[C@@H](C)[C@H](CN(C)S(=O)(=O)c2ccc(Cl)cc2)OCCCC[C@@H](C)O3)cc1,55.8% (inactive)
24,CS(=O)(=O)N1CCc2cc(C(=O)Nc3ccccc3)ccc21,-94% (inactive)
